Nrf2 ARE act – Nrf2 pathway activation; AREc32 ARE-luciferase reporter (MCF7-derived line), luminescence, 24 h; Potency, µM (top dose mostly 46.1 µM), for the others: at the top dose activation, most hits filed as activators; 0.31% of 410,000 active; AID 624171; note: % of control where 0% means no effect; nearly all actives have a fitted effect of over 65% in size
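Cells of the AREc32 ARE-luciferase line are plated in OPTI-MEM containing 5% FBS and left overnight at 37 deg C. Compounds are pinned in, incubation continues 24 hr, and firefly luciferase signal is then measured.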
Nrf2 inh – inhibitors of Nrf2 signaling; 2.1% of 360,000 active; A549 ARE-Fluc reporter, luciferase luminescence, 18-24 h; Potency, µM (doses to about 46 µM), inactives show at the highest dose activity change, negative = inhibition, hits mostly inhibitors; note: % is set by controls: 0 for no effect and ±100 for the full control effect; nearly all actives have a fitted effect of over 60% in size
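Nrf2 activity is the BugLite luminescence, read 15 min after reagent at room temperature, following CellTiter-Fluor cytotoxicity readout (30 min, 37C). Compound titrations were applied for 18-24 h to 5000 A549 ARE_Fluc cells/well in 5% FBS OPTI-MEM.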
ATXN2 expr inh – inhibitors of ATXN2 expression | AID 1745845 | 0.72% of 360,000 active | HEK-293 ATXN2-luciferase reporter, luminescence, 24 h | Potency, µM (titrated, usually from 57 µM), for the others: at the highest dose activity change, negative = inhibition, usual class: inhibitors; note: % is set by controls: 0 for no effect and ±100 for the full control effect; nearly all actives have a fitted effect of over 55% in size
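ATXN2-luciferase reporter cells (luciferase flanked by upstream and downstream ATXN2 gene portions) were treated 24 h at 37 °C with compounds at up to 57 uM. SteadyGlo luminescence gave expression; GF-AFC fluorescence gave viability.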
S2 tox – viability counter-screen for ATXN expression inhibitors; 0.49% of 400,000 active; Potency, µM (top dose mostly 56.7 µM), actives largely listed as cytotoxic; AID 651635; S2 cells (HEK-293 line with an ATXN2-luciferase reporter) viability, CellTiter-Fluor protease fluorescence, 24 h; note: nearly all actives have a fitted effect of over 40% in size
A549 viability – counter-screen for Nrf2 inhibitors: cytotoxicity in A549 cells; A549 ARE-Fluc cells, CellTiter-Fluor viability, 18-24 h; Potency, µM (highest dose often 46 µM), without a hit: top-dose activity change, negative = cytotoxicity, usual class: inhibitors; 0.16% of 390,000 active; AID 504648; note: % is set by controls: 0 for no effect and ±100 for the full control effect
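A549 ARE_Fluc cells in 5% FBS OPTI-MEM were exposed to compounds in concentration-response for 18-24 h at 37 deg C. Viability was read by CellTiter-Fluor fluorescence (Ex 405/Em 525) after 30 min, before the luciferase read.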
* = called active by the depositor; i = inactive; ? = inconclusive; / = no result shown; [ ] = another dose, or the depositor's remark. In the library only some 2.9% were active in any assay of this set; here they are far more common. Calls come from the whole dose curve; as a rule, active = well fitted curve in the direction sought with a large enough effect; inconclusive = small, poorly fitted or top-dose-only effect, or another doubt; inactive = no such curve, though single readings can be large; an effect the other way counts as inactive or inconclusive. Potency is the fitted concentration of half-maximal effect.

SMILES	Nrf2 ARE act	Nrf2 inh	ATXN2 expr inh	S2 tox	A549 viability
c1cc[n+](CCCC[n+]2ccccc2)cc1	0%	-4%	1%	i	2%
O=C(/C=C/c1ccccc1[N+](=O)[O-])c1ccccc1Br	-4%	16µM*	?	?	?
Cc1ccc(NC(=O)COc2ccccc2)c(NC(=O)c2ccccc2C)c1	2%	-1%	7%	i	-8%
O=C(CN1CCCC1)Nc1nnc(-c2cccs2)s1	11µM*	?	28%	i	-5%
CN(C)S(=O)(=O)c1cccc(NC(=O)/C=C/c2ccc(S(=O)(=O)N3CCOCC3)cc2)c1	1%	23µM*	-16%	i	-4%
CCOC(=O)N/N=C\c1cccc(OC)c1OC/C=C/c1ccccc1	5%	?	13%	i	10%
Cc1cccc(N2CCN(C(=O)c3ccc4nc(-c5ccco5)c(-c5ccco5)nc4c3)CC2C)c1 (stereo not drawn)	-2%	21µM*	?	?	?
Cc1nc(Nc2n[nH]c3c2CN(C(=O)N[C@H](CN(C)C)c2ccccc2)C3(C)C)c2sccc2n1	/	/	17µM*	/	/
O=C(NC1CCCCC1)c1ccc(CSc2nc3ccncc3n2Cc2cccc(F)c2)cc1	5%	?	?	?	-25%
Cc1ccccc1-n1cnc2c(sc3nc(N4CCOCC4)c4c(c32)CCCC4)c1=O	0%	21µM*	?	i	-17%
O=C(NNC(=O)C12CC3CC(CC(C3)C1)C2)c1cnccn1	0%	-7%	-22%	?	-5%
CC(C)Cn1cc(C(=O)N2CCN(c3cccc(Cl)c3)CC2)c2c3ccccc3n(C)c2c1=O	4%	21µM*	?	?	?
CCOC(=O)c1c(C)sc2c1N(C(=O)CCl)c1cc(Cl)ccc1S2	-1%	2%	?	18µM*	1%
Cc1nn(CCO)c(N)c1C1(O)C(=O)Nc2c(Cl)cc(Cl)cc21 (stereo not drawn)	7%	-4%	2%	?	-4%
CC(O)C(NS(=O)(=O)c1ccc(Cl)cc1)C(=O)OCC(=O)c1ccc2c(c1)NC(=O)CO2 (stereo not drawn)	0%	10%	-14%	?	-4%
CC(C)C(=O)N1CCN(c2ccc(NC(=O)c3ccc4c(c3)OCCO4)cc2Cl)CC1	-2%	/	?	18µM*	?
CCn1c2ccccc2c2cc([N+](=O)[O-])ccc21	4%	6%	-7%	i	3%
Cn1c(=O)n(C)c2cc(NS(=O)(=O)c3ccc(C(C)(C)C)cc3)ccc21	4%	10µM*	-4%	i	-6%
O=C(CCl)N(O)c1ccc(C=Cc2ccccc2)cc1	?	14%	?	6.7µM*	-2%
Cn1c(SCc2ccc(F)cc2)nc2ccc(C(=O)NCc3cccc(Cl)c3)cc21	0%	21µM*	-2%	i	-6%
CC(=O)N1N=C(c2ccc(NS(=O)(=O)c3ccccc3)cc2)CC1c1ccco1 (stereo not drawn)	4%	-2%	?	i	-10%
COc1nnc(-c2ccc(N3CCCCC3)c(N)c2)c2ccccc12	6%	21µM*	8%	i	-11%
CCOC(=O)c1c(-c2ccc(-c3ccccc3)cc2)csc1NC(=O)c1cccc(N2C(=O)CCC2=O)c1	0%	3%	?	i	8%
CCn1ncc([C@@H]2C[C@H]3CN(Cc4cccc(Cl)c4)C(=O)[C@]34CCCN24)c1C	1%	1%	1%	i	1%
C=CCn1c(SCc2ccc(C#N)cc2)nnc1-c1ccc(C)cc1	0%	21µM*	-13%	i	3%
SMILES	Nrf2 ARE act	Nrf2 inh	ATXN2 expr inh	S2 tox	A549 viability
COC(=O)c1ccsc1NC(=O)CCS(=O)(=O)c1ccc(Cl)cc1	16µM*	3%	12%	?	-2%
CC(C)(C)C(=O)N1CCN(c2ccc(NC(=O)c3ccc([N+](=O)[O-])o3)cc2)CC1	?	?	3%	?	-17%
COc1ccc(C(=O)C[n+]2cc(-c3ccc(OC)cc3)n3c2CCCC3)cc1	3%	8.2µM*	-18%	?	-9%
COc1ccc(Cl)cc1C(=O)Nc1ccc(NC(C)=O)cc1	4%	2%	-3%	i	-5%
CCOc1ncccc1C(=O)Nc1ccc(Cl)c(S(=O)(=O)N2CCCC2)c1	0%	18µM*	-25%	i	-7%
Cc1ccc(C)n1Cc1ccc(C(=O)O)cc1	-1%	5%	2%	?	-1%
O=C(Nc1nccs1)c1cc(-c2ccccn2)nc2c(Cl)cccc12	4%	-25%	?	?	-14%
Cc1csc(NC(=O)c2ccc(Cn3nc(C)c(Br)c3C)o2)n1	1%	18µM*	-20%	i	-16%
CN(C(=O)c1ccc(F)c(S(=O)(=O)N2CCOCC2)c1)C1CCCCC1	0%	-16%	/	i	-3%
CCOc1ccc2ncc(C(=O)c3ccc(OC)cc3)c(N3CCN(CC)CC3)c2c1	6%	-13%	-12%	i	3%
O=C(Cn1c(=O)[nH]c2ccsc2c1=O)N1CCN(c2ccc(F)cc2)CC1	0%	-23%	-1%	i	-3%
CCc1ccc(NC(=O)CSc2nc3c(c(=O)[nH]2)CN(Cc2ccc4c(c2)OCO4)CC3)cc1	0%	-6%	1%	i	-1%
COc1ccc(S(=O)(=O)Nc2ccc(C)cc2)cc1N(C)S(=O)(=O)c1ccc(Cl)cc1	5%	18µM*	?	?	?
Cc1ccc(Cc2c(-c3ccc(F)cc3)nc3cc(C)ccn23)cc1	11%	/	-26%	28µM*	/
CC(C)(C)c1ccc(OCCNC(=S)Nc2ccccc2)cc1	6%	16µM*	-34%	i	?
COc1cccc(NC(=O)CS(=O)(=O)Cc2nc(-c3ccc(C)cc3)oc2C)c1	1%	26µM*	-8%	i	-15%
N#CNC(=Nc1cccc(F)c1)SCc1cccc(F)c1	18%	23µM*	-6%	i	-9%
Cc1cccc(C(=O)Nc2sc3c(c2C(=O)O)CCC3)c1	0%	?	7%	i	?
Cc1ccc(NC(=O)COc2ccccc2C(N)=O)cc1S(=O)(=O)N1CCCCCC1	-1%	5.2µM*	?	15µM*	?
Cc1cc(C)c(NC(=O)CCn2c(=O)c3cccn3c3ccccc32)c(C)c1	4%	?	/	/	?
COCCNC(=S)NNc1ccc(Cl)c(C(=O)O)c1	0%	2%	-9%	i	6%
Cc1ccc(NC(=O)CSc2nc3nccnc3c(=O)n2CCc2c[nH]c3ccccc23)cc1	4%	-5%	/	/	11%
Cc1sc2ncn(CCn3cnc4sc(C)c(C)c4c3=O)c(=O)c2c1C	0%	16µM*	-28%	i	-3%
